In ChEMBL document CHEMBL1961873, “Compounds: GSK PKIS; Assays: Nanosyn kinase panel” (2012):

Experiments:
[1] = target: Mitogen-activated protein kinase 3 (Homo sapiens) (UniProt P27361); settings: at 1 µM;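 note: values are mean percent inhibition of MAPK3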
[2] = target: SRSF protein kinase 3 (Homo sapiens) (UniProt Q9UPE1); settings: at 0.1 µM
[3] = target: SRSF protein kinase 3 (Homo sapiens) (UniProt Q9UPE1); settings: at 1 µM
[4] = target: Mitogen-activated protein kinase 14 (Homo sapiens) (UniProt Q16539); settings: at 0.1 µM
Sequence of Mitogen-activated protein kinase 14 (Homo sapiens) (Q16539 whole entry): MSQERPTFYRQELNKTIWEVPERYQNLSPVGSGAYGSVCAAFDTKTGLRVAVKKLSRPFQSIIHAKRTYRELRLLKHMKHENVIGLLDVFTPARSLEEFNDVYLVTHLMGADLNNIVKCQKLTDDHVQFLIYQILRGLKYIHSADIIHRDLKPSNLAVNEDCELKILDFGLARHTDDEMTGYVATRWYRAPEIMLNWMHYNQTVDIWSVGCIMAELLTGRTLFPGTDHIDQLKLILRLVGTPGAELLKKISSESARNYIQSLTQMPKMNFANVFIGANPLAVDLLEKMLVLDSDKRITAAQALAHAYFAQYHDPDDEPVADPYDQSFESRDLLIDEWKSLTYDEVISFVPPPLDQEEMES

[5] = target: Mitogen-activated protein kinase 14 (Homo sapiens) (UniProt Q16539); settings: at 1 µM
[6] = target: Mitogen-activated protein kinase 11 (Homo sapiens) (UniProt Q15759); settings: at 0.1 µM
Sequence of Mitogen-activated protein kinase 11 (Homo sapiens) (Q15759 whole entry): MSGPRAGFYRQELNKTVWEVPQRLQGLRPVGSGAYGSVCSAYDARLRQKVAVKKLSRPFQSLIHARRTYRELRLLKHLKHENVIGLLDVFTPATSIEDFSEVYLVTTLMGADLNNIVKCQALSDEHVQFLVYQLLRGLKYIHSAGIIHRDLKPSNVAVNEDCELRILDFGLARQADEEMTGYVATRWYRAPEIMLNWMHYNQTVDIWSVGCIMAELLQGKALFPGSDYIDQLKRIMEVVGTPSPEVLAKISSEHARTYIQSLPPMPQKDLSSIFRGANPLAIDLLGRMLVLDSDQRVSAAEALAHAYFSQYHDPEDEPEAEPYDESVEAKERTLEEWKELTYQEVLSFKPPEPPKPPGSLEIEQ

[7] = target: Mitogen-activated protein kinase 11 (Homo sapiens) (UniProt Q15759); settings: at 1 µM
[8] = target: T1, Mitogen-activated protein kinase 13 (Homo sapiens) (UniProt O15264); settings: at 0.1 µM
T1 sequence (whole entry): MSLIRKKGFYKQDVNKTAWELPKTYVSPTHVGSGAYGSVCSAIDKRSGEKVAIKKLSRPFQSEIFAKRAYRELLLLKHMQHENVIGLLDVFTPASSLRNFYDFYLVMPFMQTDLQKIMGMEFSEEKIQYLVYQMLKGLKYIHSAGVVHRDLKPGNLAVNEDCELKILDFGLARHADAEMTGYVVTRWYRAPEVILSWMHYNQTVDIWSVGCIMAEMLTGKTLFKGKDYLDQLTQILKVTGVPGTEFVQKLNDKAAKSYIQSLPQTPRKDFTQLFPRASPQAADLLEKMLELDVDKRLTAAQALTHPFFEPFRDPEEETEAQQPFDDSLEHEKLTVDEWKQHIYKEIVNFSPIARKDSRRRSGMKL

[9] = target: T1, Mitogen-activated protein kinase 13 (Homo sapiens); settings: at 1 µM
[10] = target: T2, Mitogen-activated protein kinase 12 (Homo sapiens) (UniProt P53778); settings: at 0.1 µM
T2 sequence (whole entry): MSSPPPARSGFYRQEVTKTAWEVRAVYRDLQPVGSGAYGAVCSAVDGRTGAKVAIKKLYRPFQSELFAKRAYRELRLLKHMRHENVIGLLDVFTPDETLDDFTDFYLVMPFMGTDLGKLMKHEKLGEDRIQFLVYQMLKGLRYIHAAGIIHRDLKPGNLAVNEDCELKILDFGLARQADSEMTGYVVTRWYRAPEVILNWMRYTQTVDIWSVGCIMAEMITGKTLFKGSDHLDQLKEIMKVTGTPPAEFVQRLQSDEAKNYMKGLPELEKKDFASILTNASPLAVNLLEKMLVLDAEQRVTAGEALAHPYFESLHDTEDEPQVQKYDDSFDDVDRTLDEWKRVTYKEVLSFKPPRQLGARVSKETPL

[11] = target: T2, Mitogen-activated protein kinase 12 (Homo sapiens); settings: at 1 µM
[12] = target: SRSF protein kinase 1 (Homo sapiens) (UniProt Q96SB4); settings: at 0.1 µM
Sequence of SRSF protein kinase 1 (Homo sapiens) (Q96SB4 whole entry, canonical isoform): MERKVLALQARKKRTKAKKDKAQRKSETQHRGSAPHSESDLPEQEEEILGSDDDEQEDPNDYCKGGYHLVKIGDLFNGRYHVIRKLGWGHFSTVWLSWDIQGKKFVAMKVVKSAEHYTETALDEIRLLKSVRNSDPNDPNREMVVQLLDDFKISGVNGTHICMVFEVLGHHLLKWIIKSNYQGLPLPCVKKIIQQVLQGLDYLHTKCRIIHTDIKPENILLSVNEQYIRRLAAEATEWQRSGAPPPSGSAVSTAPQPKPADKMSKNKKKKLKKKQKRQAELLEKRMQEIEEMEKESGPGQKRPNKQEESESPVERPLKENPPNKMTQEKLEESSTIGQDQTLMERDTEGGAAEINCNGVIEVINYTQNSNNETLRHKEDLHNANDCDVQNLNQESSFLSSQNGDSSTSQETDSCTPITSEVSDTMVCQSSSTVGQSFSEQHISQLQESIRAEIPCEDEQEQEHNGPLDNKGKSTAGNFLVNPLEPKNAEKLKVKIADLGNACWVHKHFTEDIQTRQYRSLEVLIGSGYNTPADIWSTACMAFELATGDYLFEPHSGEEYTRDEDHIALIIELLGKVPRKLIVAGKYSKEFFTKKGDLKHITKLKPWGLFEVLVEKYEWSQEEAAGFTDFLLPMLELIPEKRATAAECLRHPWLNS

[13] = target: SRSF protein kinase 1 (Homo sapiens) (UniProt Q96SB4); settings: at 1 µM
[14] = target: Phosphatidylinositol 4,5-bisphosphate 3-kinase catalytic subunit alpha isoform (Homo sapiens) (UniProt P42336); settings: at 0.1 µM
Sequence of Phosphatidylinositol 4,5-bisphosphate 3-kinase catalytic subunit alpha isoform (Homo sapiens) (P42336 whole entry, canonical isoform): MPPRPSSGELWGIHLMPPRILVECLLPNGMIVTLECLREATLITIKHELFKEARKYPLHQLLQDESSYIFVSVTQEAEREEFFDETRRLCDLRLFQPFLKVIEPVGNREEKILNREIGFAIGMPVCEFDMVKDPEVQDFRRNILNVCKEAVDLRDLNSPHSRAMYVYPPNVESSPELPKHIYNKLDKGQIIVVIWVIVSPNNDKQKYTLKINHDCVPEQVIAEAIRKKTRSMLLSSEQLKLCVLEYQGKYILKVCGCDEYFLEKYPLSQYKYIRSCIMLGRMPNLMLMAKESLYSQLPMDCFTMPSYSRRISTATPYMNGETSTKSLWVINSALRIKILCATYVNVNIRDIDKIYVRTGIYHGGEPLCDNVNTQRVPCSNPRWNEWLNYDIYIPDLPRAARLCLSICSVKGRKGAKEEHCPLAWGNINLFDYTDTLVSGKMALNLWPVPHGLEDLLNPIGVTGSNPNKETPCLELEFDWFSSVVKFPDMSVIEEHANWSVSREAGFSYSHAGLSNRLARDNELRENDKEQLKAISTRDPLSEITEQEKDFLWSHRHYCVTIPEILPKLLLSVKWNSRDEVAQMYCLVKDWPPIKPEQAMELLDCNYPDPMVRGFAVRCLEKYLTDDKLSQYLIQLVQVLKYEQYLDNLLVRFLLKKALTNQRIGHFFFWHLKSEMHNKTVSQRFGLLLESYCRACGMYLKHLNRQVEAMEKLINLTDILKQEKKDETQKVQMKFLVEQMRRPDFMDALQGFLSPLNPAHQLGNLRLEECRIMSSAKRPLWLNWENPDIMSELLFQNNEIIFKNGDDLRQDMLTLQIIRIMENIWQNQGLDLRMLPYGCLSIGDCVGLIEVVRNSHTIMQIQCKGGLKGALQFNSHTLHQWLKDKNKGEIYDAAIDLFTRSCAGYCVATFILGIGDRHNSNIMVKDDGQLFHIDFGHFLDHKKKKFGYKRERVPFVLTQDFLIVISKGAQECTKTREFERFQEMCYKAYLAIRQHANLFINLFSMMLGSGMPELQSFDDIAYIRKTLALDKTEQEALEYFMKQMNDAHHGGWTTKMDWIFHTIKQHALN

[15] = target: Phosphatidylinositol 4,5-bisphosphate 3-kinase catalytic subunit alpha isoform (Homo sapiens) (UniProt P42336); settings: at 1 µM
[16] = target: T3, Phosphatidylinositol 4,5-bisphosphate 3-kinase catalytic subunit delta isoform (Homo sapiens) (UniProt O00329); settings: at 0.1 µM
T3 sequence (whole entry): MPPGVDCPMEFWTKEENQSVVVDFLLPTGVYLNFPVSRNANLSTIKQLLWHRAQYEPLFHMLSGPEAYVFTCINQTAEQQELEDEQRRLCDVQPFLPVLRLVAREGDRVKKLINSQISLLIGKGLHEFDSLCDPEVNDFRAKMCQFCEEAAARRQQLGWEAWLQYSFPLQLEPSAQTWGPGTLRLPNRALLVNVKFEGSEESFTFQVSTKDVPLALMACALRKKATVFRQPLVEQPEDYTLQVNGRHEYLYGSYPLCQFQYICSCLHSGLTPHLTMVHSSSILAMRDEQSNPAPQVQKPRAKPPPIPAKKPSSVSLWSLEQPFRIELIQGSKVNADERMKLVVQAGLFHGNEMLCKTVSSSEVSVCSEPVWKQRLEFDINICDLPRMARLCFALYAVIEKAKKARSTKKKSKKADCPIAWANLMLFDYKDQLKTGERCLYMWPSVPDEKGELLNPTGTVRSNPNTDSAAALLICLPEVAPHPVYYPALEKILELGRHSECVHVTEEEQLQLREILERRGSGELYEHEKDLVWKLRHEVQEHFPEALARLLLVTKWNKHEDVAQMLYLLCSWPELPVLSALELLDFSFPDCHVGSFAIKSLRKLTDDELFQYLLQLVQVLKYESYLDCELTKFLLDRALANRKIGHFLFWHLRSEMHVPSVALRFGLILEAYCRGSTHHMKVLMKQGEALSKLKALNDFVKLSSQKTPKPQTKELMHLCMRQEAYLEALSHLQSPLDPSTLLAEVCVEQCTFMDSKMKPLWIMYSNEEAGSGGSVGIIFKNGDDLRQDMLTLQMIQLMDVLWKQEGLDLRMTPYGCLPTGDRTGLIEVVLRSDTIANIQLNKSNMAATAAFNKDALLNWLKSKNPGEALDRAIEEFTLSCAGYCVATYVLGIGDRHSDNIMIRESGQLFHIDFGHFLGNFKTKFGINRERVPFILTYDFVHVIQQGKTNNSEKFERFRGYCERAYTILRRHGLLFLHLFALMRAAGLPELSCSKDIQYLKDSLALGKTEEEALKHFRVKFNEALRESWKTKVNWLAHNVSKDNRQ

[17] = target: T3, Phosphatidylinositol 4,5-bisphosphate 3-kinase catalytic subunit delta isoform (Homo sapiens); settings: at 1 µM
[18] = target: Phosphatidylinositol 4-kinase beta (Homo sapiens) (UniProt Q9UBF8); settings: at 0.1 µM
Sequence of Phosphatidylinositol 4-kinase beta (Homo sapiens) (Q9UBF8 2-816 limits assumed): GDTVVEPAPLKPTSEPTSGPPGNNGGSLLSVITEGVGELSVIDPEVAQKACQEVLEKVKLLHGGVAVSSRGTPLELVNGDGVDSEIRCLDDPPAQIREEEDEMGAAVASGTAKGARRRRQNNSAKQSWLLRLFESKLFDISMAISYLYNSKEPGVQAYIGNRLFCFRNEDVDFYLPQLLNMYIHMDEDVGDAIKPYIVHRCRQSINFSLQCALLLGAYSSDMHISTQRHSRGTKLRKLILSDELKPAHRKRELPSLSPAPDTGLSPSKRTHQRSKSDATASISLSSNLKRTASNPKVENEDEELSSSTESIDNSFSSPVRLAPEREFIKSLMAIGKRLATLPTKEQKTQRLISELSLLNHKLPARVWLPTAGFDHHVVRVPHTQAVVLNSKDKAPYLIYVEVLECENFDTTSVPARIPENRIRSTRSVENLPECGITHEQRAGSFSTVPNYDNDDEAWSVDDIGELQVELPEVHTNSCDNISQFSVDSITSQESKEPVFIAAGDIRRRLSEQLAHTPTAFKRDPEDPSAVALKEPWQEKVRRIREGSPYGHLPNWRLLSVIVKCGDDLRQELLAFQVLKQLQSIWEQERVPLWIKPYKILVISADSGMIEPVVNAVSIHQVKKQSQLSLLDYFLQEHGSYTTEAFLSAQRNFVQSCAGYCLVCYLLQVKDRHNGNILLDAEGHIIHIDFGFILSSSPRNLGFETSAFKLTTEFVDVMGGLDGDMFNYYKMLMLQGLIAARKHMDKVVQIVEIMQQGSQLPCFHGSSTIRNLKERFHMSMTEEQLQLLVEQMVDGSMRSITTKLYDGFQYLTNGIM

[19] = target: Phosphatidylinositol 4-kinase beta (Homo sapiens) (UniProt Q9UBF8); settings: at 1 µM
[20] = target: Sphingosine kinase 1 (Homo sapiens) (UniProt Q9NYA1); settings: at 0.1 µM;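 note: mean percent inhibition of SPHK1 activity, measured within the GSK PKIS screening panel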
Sequence of Sphingosine kinase 1 (Homo sapiens) (Q9NYA1 whole entry): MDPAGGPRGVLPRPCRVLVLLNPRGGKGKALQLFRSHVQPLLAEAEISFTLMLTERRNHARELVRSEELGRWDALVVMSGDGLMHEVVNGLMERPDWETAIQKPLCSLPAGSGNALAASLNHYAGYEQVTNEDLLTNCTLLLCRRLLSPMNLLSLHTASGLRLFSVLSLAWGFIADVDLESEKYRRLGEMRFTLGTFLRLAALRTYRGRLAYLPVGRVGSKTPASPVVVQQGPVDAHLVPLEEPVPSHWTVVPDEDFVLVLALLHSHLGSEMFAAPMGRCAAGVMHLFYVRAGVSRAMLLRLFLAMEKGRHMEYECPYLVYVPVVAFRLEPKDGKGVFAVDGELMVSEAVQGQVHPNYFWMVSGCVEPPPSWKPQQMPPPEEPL

Sequence of Mitogen-activated protein kinase 3 (Homo sapiens) (P27361 whole entry): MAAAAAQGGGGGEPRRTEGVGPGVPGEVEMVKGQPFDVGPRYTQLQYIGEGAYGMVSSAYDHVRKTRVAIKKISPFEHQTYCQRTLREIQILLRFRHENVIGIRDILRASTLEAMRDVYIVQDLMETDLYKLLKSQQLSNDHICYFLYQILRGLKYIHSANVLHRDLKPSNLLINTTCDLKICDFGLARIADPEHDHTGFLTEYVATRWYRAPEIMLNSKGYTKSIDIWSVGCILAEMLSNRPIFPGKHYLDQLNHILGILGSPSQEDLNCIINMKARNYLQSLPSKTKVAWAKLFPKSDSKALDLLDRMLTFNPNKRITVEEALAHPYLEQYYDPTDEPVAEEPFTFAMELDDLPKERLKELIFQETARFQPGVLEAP
Sequence of SRSF protein kinase 3 (Homo sapiens) (Q9UPE1 whole entry): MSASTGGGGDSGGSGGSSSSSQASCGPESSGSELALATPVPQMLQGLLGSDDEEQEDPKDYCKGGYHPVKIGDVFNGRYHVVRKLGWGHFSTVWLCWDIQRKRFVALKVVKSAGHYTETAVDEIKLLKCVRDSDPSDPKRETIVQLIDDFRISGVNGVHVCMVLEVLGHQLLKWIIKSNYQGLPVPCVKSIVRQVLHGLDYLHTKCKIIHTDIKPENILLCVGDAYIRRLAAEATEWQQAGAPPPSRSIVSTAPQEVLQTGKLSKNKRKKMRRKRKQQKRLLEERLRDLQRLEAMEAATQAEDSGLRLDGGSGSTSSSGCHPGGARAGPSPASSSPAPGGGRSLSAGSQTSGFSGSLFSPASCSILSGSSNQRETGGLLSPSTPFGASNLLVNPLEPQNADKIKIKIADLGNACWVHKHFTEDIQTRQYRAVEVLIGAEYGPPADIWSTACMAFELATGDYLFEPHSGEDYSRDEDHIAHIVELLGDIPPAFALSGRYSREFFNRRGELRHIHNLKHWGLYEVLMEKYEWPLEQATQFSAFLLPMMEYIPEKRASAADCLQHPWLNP

Row | SMILES | inhibition [1] | inhibition [2] | inhibition [3] | inhibition [4] | inhibition [5] | inhibition [6] | inhibition [7] | inhibition [8] | inhibition [9] | inhibition [10] | inhibition [11] | inhibition [12] | inhibition [13] | inhibition [14] | inhibition [15] | inhibition [16] | inhibition [17] | inhibition [18] | inhibition [19] | inhibition [20]
1 | Nc1nccc(-c2c(-c3ccc(F)cc3)nn3cc(C(F)(F)F)ccc23)n1 | 2.32% | -1.48% | -1.99% | 7.89% | 47.2% | 4.49% | 10.5% | 0.69% | -1.62% | 1.12% | 1.01% | -0.96% | -1.1% | 0.15% | 0.75% | 0.55% | 0.3% | -4.79% | -4.51% | 4.09%
2 | CC(C)c1ccc2c(c1)NC(=O)/C2=N/Nc1ccc(S(N)(=O)=O)cc1 | -0.93% | -0.91% | -3.87% | 0.75% | -0.04% | -1.84% | 3.37% | -0.12% | -0.88% | 0.48% | 0.63% | -0.89% | -0.94% | 0.32% | 1.8% | 0.64% | 0.71% | 0.05% | 0.24% | 0%
3 | [O-][S+]1CCN(Cc2ccc(-c3ccc4ncnc(Nc5ccc(OCc6ccccc6)c(Cl)c5)c4c3)o2)CC1 | 2.24% | -1.59% | 0.03% | 16.9% | 20.8% | 1.98% | 5.76% | 1.28% | 0.19% | 0.47% | 1.59% | -1.34% | -2.79% | 1.57% | 0.92% | 0.92% | 2.1% | -2.13% | -0.85% | 1.88%
4 | Cc1ccc2c(-c3ccnc(Nc4ccc5c(c4)OCCO5)n3)c(-c3ccc(C(F)(F)F)cc3)nn2n1 | 3.87% | -2.01% | -1.1% | 3.33% | 23.2% | 1.91% | 5.75% | 0.71% | -1.27% | 0.73% | 0.43% | -1.35% | -3.21% | -1.09% | -0.65% | 0.68% | 0.76% | 6.55% | -2.49% | 0%
5 | COc1cc(Nc2nccc(-c3cnn4ncccc34)n2)cc(OC)c1 | 9.37% | -0.86% | -1.27% | 2.59% | 10.3% | 2.14% | 10.7% | 1.49% | 12.1% | 1.04% | 5.11% | -0.28% | 4.85% | 2.19% | 20.5% | 6.1% | 35% | -0.41% | 14.9% | 0%
6 | ON=C1CCc2cc(-c3nc(C4CCNCC4)[nH]c3-c3ccncc3)ccc21 | 0.97% | -1.32% | -2.19% | 25.4% | 73.7% | 7.03% | 33.1% | -0.29% | 0.95% | 1.31% | 1% | -1.62% | -5.28% | -1.04% | 0% | 0.31% | 3.08% | 2.07% | -0.63% | -1.16%
7 | COc1cccc(-n2ncc3c(N/N=C/c4ccc(C)cc4)ncnc32)c1 | 3.26% | 3.27% | 0.15% | 6.95% | 9.02% | 1.15% | 4.42% | 4.61% | 6.26% | 3.81% | 6.67% | -3.85% | -1.68% | 5.44% | 7.64% | 1.43% | 5.9% | -1.45% | 3.16% | 3.47%
